# NPC1 prom act: qHTS Assay for NPC1 Promoter Activators | Huh7 NPC1 promoter luciferase reporter, 24 h | Potency, µM (highest dose often 9.22 µM), for the others: top-dose activation, hits mostly activators | 320,000 compounds, 2.4% hits | AID 485313, 2010; also: % of control where 0% means no effect; nearly all actives have a fitted effect of over 60% in size
#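 Stable NPC1-promoter luciferase Huh7 line; cpd (DMSO) 24 h, 37 °C, 5% CO2; Amplite luciferase reagent 10 min RT; luminescence readout. qHTS format.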
# Rab9 promoter act: qHTS Assay for Rab9 Promoter Activators | Huh7 Rab9 promoter-luciferase reporter, luminescence, 24 h | Potency, µM (highest dose often 9.22 µM), inactives show top-dose activation, negative = inhibition, most hits filed as activators | 320,000 compounds, 2.8% hits; also: % of control where 0% means no effect; nearly all actives have a fitted effect of over 60% in size
#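 Huh7 cells stably carrying Rab9 promoter–luciferase reporter, plated 1500 cells/well, compound added after 2 h and incubated 24 h at 37 °C; luciferase luminescence then read after 10 min with detection reagent.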
# ELG1 genotox: qHTS screen for small molecules that induce genotoxicity in human embryonic kidney (HEK293T) cells expressing luciferase-tagged ELG1 | AID 504466, 2011 | 330,000 compounds, 1.3% hits | Potency, µM (titrated, usually from 46 µM), inactives show top-dose activity change, positive = activation, actives largely listed as activators | HEK293T ELG1-luciferase reporter, luminescence, 16 h; also: % of control where 0% means no effect; nearly all actives have a fitted effect of over 60% in size
#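 Reporter readout depends on ELG1 protein level, which increases with genetic stress. After 16 hr compound exposure at 37 °C, luciferase activity was quantified using ONE-Glo.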
# ELG1 repair inh: qHTS screen for small molecules that inhibit ELG1-dependent DNA repair in human embryonic kidney (HEK293T) cells expressing luciferase-tagged ELG1; Potency, µM (titrated, usually from 46.1 µM), for inactives: at the highest dose activity change, negative = inhibition, hits mostly inhibitors; HEK293T ELG1-luciferase reporter, luminescence, 16 h; DNA damage induced by 5-fluorouridine; AID 504467, 2011; 330,000 compounds, 2.3% hits; also: % is scaled to controls: 0 for no effect and ±100 for the full control effect; nearly all actives have a fitted effect of over 55% in size
#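 Cells (2,000 per well) received 5-fluorouridine plus test compound or DMSO and were incubated 16 hr at 37 °C, 5% CO2. Luciferase activity was read by luminescence 30 min after ONE-Glo addition; signal suppression marked inhibition of damage-induced ELG1 function.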
# FLuc counter: qHTS profiling assay for firefly luciferase inhibitor/activator using purifed enzyme and Km concentrations of substrates (counterscreen for miR-21 project). Luciferin 4-monooxygenase (Photinus pyralis), P08659. purified FLuc, Km substrates, luminescence inhibition. Potency, µM (highest dose often 57.5 µM), for the others: at the highest dose activity change, negative = inhibition, usual class: inhibitors. 360,000 compounds, 6.9% hits;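 also: plate controls were vehicle for no effect and reference inhibitor for full effect; nearly all actives have a fitted effect of over 55% in size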
# Target sequence (P08659 whole entry, looked up): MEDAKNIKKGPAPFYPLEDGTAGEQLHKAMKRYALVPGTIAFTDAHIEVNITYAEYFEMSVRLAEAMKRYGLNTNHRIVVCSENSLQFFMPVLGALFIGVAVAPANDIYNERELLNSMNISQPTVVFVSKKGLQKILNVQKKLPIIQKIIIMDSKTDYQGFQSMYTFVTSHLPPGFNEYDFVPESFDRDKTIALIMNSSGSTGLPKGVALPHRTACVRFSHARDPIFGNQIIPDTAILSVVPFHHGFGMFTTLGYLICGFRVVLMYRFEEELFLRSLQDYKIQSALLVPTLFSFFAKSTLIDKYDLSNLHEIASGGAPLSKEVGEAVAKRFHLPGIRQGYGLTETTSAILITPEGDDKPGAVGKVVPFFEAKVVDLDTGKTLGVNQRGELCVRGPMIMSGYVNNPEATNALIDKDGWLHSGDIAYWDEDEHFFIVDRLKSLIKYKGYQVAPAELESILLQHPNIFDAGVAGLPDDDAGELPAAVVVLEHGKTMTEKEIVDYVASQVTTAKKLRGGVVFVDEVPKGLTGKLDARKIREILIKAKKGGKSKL
#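 Purified P. pyralis luciferase (10nM final) with 10uM D-luciferin and 10uM ATP (Km levels) in 50mM Tris acetate pH 7.5, 10mM Mg acetate, 0.01% Tween-20, 0.05% BSA; qHTS 6-point titration, ~60 µM downward; luminescence read.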
# SMN2 splice enh: qHTS Assay for Enhancers of SMN2 Splice Variant Expression. HEK293 SMN2-luciferase splicing reporter, luminescence, 30-36 h. Potency, µM (series often up to 46.1 µM), for the others: at the highest dose activity change, positive = activation, most hits filed as activators. 210,000 compounds, 2.8% hits. AID 1458, 2008; also: % of control where 0% means no effect; nearly all actives have a fitted effect of over 55% in size
#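 HEK293 cells carry an SMN2 minigene-luciferase reporter in which exon 7 inclusion puts luciferase in frame. Cells were seeded at 2000 cells/well, attached for 10-12 hours, then exposed to compounds for 30-36 hours at 37C before ONE-Glo luminescence.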
# * hit, by the source's call; u = inconclusive; x = not tested or not shown. The list is not random: actives were taken first. Their share in the collection is about 9.2%. Calls follow the shape of the dose curve; as a rule, active = well fitted curve in the direction sought with a large enough effect; inconclusive = small, poorly fitted or top-dose-only effect, or another doubt; inactive = no such curve, though single readings can be large; an effect the other way counts as inactive or inconclusive. Potency is read from the fitted curve at half-maximal effect.
SMILES,NPC1 prom act,Rab9 promoter act,ELG1 genotox,ELG1 repair inh,FLuc counter,SMN2 splice enh
CCCCOc1ccc(CSc2nnc(C)n2N)cc1[N+](=O)[O-],19.5%,26.3%,13.7%,u,7.57µM*,x
CC(C)c1ccc(OCC(=O)NC2=NCCS2)cc1,u,16.1%,27.3%,u,7.57µM*,x
CN(c1ccc(C(=O)Nc2cccnc2)cc1)S(=O)(=O)c1ccccc1,-3.0%,-0.6%,-11.8%,-25.3%,3.0%,x
COc1ccccc1Nc1nc(C)c(C(=O)Nc2ccccc2)s1,-5.1%,12.4%,1.0%,1.5%,15.1µM*,4.6%
COc1cccc(C2=NN(C(=O)c3ccco3)C(c3ccco3)C2)c1 (configuration not stated),17.9%,9.5%,10.2%,20.8%,10.7µM*,x
CSc1ccc(C(C(C(=O)c2cccs2)N2CCOCC2)N2CCOCC2)cc1 (configuration not stated),2.5%,-1.4%,-1.3%,-11.2%,26.9µM*,13.8%
C/C(=N\NS(=O)(=O)c1ccc([N+](=O)[O-])cc1)c1ccc(NC(=O)c2ccco2)cc1,10.8%,4.8%,u,u,u,17.8µM*
COc1cc(NC(=O)c2sc3nc4n(c(=O)c3c2C)CCCCC4)cc(OC)c1OC,x,x,x,x,-1.5%,x
Oc1ccc(/C=N/NC(=S)Nc2cccnc2)c(O)c1O,-3.0%,-3.4%,-17.2%,14.6µM*,19µM*,x
CCn1c2ccccc2c2cc(NC(=O)c3cccc(OC)c3OC)ccc21,0.9%,9.9%,-0.4%,14.6µM*,u,-14.8%
Cc1c2cnn(CC(=O)O)c(=O)c2c(C)n1Cc1ccccc1,1.9%,-0.6%,6.5%,-3.0%,7.7%,0.3%
Cc1ccccc1NC(=O)c1ccc(Cn2cc([N+](=O)[O-])cn2)o1,-5.2%,-1.2%,-0.4%,10.5%,-0.1%,x
C/C(=N\NC(=O)COc1ccccc1[N+](=O)[O-])c1cccs1,u,3.16µM*,u,u,23.9µM*,25.1µM*
CCOC(=O)c1[nH]c2ccc(OC)cc2c1NC(=O)CN1CCc2ccccc2C1,-0.5%,3.0%,-6.5%,16.4µM*,4.1%,-13.1%
Cc1[nH]c2ccccc2c1/C=N/NC(=O)c1cccc(F)c1,6.7%,15.2%,3.5%,11.1%,u,x
CN(C(=O)c1cccc(NC(=O)c2ccco2)c1)c1ccccc1,2.0%,2.7%,-3.0%,u,1.7%,x
O=C(NCC1CCCO1)c1cc(-c2ccccc2F)no1 (configuration not stated),u,2.82µM*,u,u,15.1µM*,x
COc1cc(NC(=S)NC(=O)c2ccccc2F)ccc1NC(=O)c1ccco1,11.8%,-3.8%,2.7%,6.8%,-0.2%,u
CCOc1ccc(OCC(=O)OC(C)C(=O)NC2CCCC2)cc1 (configuration not stated),x,x,1.4%,12.4%,x,x
O=C(Oc1ccc2c(c1)OCC2=O)c1ccccc1,-0.5%,0.5%,1.2%,10.7%,26.9µM*,11.4%
CC(=O)c1c(C)[nH]c(C(=O)Nc2cccc(S(=O)(=O)N(C)c3ccccc3)c2)c1C,-12.9%,-7.1%,-17.0%,u,-8.8%,x
CC(C)CCCN1C(Nc2ccccc2)=NC[C@@H]1C,-2.5%,-0.6%,0.6%,0.4%,5.5%,x
Cn1c[n+](C)cc1-c1ccc(/C(N)=N/O)cc1,0.4%,0.3%,1.9%,8.5%,-1.6%,-7.5%
O=C(O)/C=C/C(=O)Nc1nccs1,-2.7%,2.2%,-0.4%,u,4.9%,x
O=C1c2ccccc2C(=O)N1CC(O)COc1ccccc1Cl (configuration not stated),17.7%,u,4.8%,u,10.7µM*,x

# Assay outcomes from PubChem.
